# Experimental data from PubChem BioAssay (EPA / NIEHS).
# Active and inactive are the calls of the source. Rule for the calls: active = hit-call score of the fitted dose curve at least 0.9, where 1 is the maximum; inactive = score below 0.9.
# Read-out: Apolipoprotein A-V (APOA5) gene, APOA5 (gene 116519)
# Assay: LTEA_HepaRG_APOA5: Life Technologies and Expression Analysis (LTEA) Assay for Apolipoprotein A-V (APOA5) gene using HepaRG (AID 2283474)
# Settings: mRNA level, 48 h; actives raise or lower the signal
# Description: LTEA_HepaRG is a cell based, multiplexed-readout assay that uses HepaRG, a human liver cell line, with measurements taken at 48 hours after chemical dosing on a 96-well plate.LTEA_HepaRG_APOA5 is one of 102 assay component(s) measured in the LTEA HepaRG cell culture assay. It is a marker of Steatosis.Data from the assay component LTEA_HepaRG_APOA5 was analyzed into 1 endpoint. This assay endpoint, LTEA_HepaRG_APOA5, was analyzed with bidirectional fitting relative to DMSO as the negative control and baseline of activity. Using a type of inducible reporter, measures of mRNA induction for gain or loss-of-signal activity can be used to understand regulation of transcription factor activity. To generalize the intended target to other relatable targets, this assay endpoint is annotated to the apolipoprotein intended target family, where the subfamily is Steatosis.
# A total of 1060 chemcials from the ToxCast library were tested in eight-point concentration-response experiments. Cell culture and cytotoxicity assays were conducted at Thermo Fisher Scientific's Custom Services facility (Madison, WI). A single lot of human HepaRG cells (Thermo Fisher Scientific, Frederick, MD) was used for the cell culture experiments. 96-well format collagen type I coated plates of human HepaRG cells were prepared using established methods. Briefly, cryopreserved HepaRG cells were thawed, plated at a density of approximately 100,000 cells/well in HepaRG Thaw, Plate, and General Purpose media (HPRG770, Thermo Fisher Scientific), and incubated for 48 hours. 0.5% DMSO was selected as vehicle control to balance the requisite need of DMSO in HepaRG cultures to maintain differentiation (for example, baseline metabolism, proportions of hepatocytes vs. cholangiocytes), while enabling further hepatic receptor pathway activation (for example, PXR and CAR) in response to chemical exposure. 48 hours after plating, the culture medium was replaced with HepaRG Serum-Free Incudtion Media. Cells were exposed to each test chemical in duplicate and maintained in CO2 incubators for another 48 hours. Chemical plates were thawed to room temperature and 200x concentrations of treatment groups were prepared. 8-point conentration-reponse curves were made with the highest exposure at 100 uM, followed by half-log dilutions, all in 0.5% DMSO. Each test plate contained variouse controls, induction positive controls (1mM phenobarbital), cytotoxicity positive controls ([…] aflatoxin B1), vehicle controls (0.5% DMSO), and total lysis controls (0.5% DMSO). Cell morphology images were taken using an Essen IncuCyte FLR automated microscope, with six 96-well plates imaged in about 24 minutes. Images were captured and exported and JPEG files. Spent culture media was transfered to black-well plates for the LDH assay, and remaining media was sorted at -80 C for later use. Cells were treated with RLT buffer and frozen until shipped for gene expression analysis. Total RNA was isolated from the cell suspension in 75 uL of Buffer RLT (Qiagen, Germantown, MD 20874) by Quintiles/Expression Analysis (Durham, NC) using a custom isolation procedure. Total RNA from each plate well was transferred to a preamplification plate. Fluidigm's 96.96 Dynamic ArrayTM (Fluidigm, Amsterdam, the Netherlands) technology was used for gene expression analyses by quantitative reverse transcription polymerase chain reaction (qRT-PCR, performed by Quintiles/Expression Analysis, Durham, NC)89. Standard TaqManTM Assays (Applied Biosystems/ThermoFisher Scientific, Foster City, CA) were used to assess the expression of 93 genes selected based on their selectivity and sensitivity to important hepatic receptors known to be modulated by environmental chemicals; importance in human hepatocyte functionality; and hepatotoxicity. […]
SMILES,outcome,AC50
COc1cc(Cl)c(OC)cc1Cl,inactive,
CC(C)N1C(=O)N(c2ccccc2)CSC1=NC(C)(C)C,,81.8 µM (active)
Cc1cnc(C2=NC(C)(C(C)C)C(=O)N2)c(C(=O)O)c1 (stereo not given),inactive,
CC1(C)CON(Cc2ccccc2Cl)C1=O,inactive,
COC(=O)c1c(C(F)F)nc(C(F)(F)F)c(C2=NCCS2)c1CC(C)C,inactive,
Cc1nc(N(C)C)nc(OC(=O)N(C)C)c1C,inactive,
Nc1c(Cl)c(F)nc(OCC(=O)O)c1Cl,inactive,
CCCC(=NOCC)C1=C(O)CC(CC(C)SCC)CC1=O (stereo not given),inactive,
CCOc1cc(C(C)(C)C)ccc1C1COC(c2c(F)cccc2F)=N1 (stereo not given),inactive,
O=c1n(Cl)c(=O)n(Cl)c(=O)n1Cl,inactive,
CCOc1nc(C(Cl)(Cl)Cl)ns1,,1.44 µM (active)
CCOP(=O)(OCC)Oc1nc(Cl)c(Cl)cc1Cl,,83.8 µM (active)
COCC(C)N(C(=O)CCl)c1c(C)csc1C (stereo not given),inactive,
CC1(C)C(C(=O)OC(C#N)c2cccc(Oc3ccccc3)c2)C1(C)C (stereo not given),inactive,
CCOP(=S)(OCC)Oc1nc(Cl)n(C(C)C)n1,,21.4 µM (active)
Nc1cnn(-c2ccccc2)c(=O)c1Cl,inactive,
CN/C(=N\[N+](=O)[O-])NCc1cnc(Cl)s1,inactive,
O=P(O)(O)CCCl,inactive,
CN=C=S,inactive,
O=C1C2CC=CCC2C(=O)N1SC(Cl)(Cl)Cl (stereo not given),inactive,

SMILES,outcome,AC50
CCSC(=O)N1CCCCCC1,inactive,
CO/N=C(/C1=NOCCO1)c1ccccc1Oc1ncnc(Oc2ccccc2Cl)c1F,,23.6 µM (active)
COCc1cnc(C2=NC(C)(C(C)C)C(=O)N2)c(C(=O)O)c1 (stereo not given),inactive,
OC(c1ccc(Cl)cc1)(c1ccc(Cl)cc1)C(Cl)(Cl)Cl,,4.05 µM (active)
CNC(=O)N(C)c1nnc(C(C)(C)C)s1,inactive,
COC(=O)NC(=S)Nc1ccccc1NC(=S)NC(=O)OC,inactive,
N#Cc1c[nH]cc1-c1cccc2c1OC(F)(F)O2,inactive,
CCCN(CC)CC1COC2(CCC(C(C)(C)C)CC2)O1 (stereo not given),inactive,
COP(=S)(OC)SCn1nnc2ccccc2c1=O,inactive,
O=C(Nc1ccccc1-c1ccc(Cl)cc1)c1cccnc1Cl,inactive,
CCN(CC)c1nc(C)cc(OP(=S)(OC)OC)n1,inactive,
CS(=O)(=O)c1ccc(C(=O)C2C(=O)CCCC2=O)c([N+](=O)[O-])c1,inactive,
CCCCC(C#N)(Cn1cncn1)c1ccc(Cl)cc1 (stereo not given),inactive,
COc1ccc(-c2ccccc2)cc1NNC(=O)OC(C)C,inactive,
CC(C)C1(C)N=C(c2ncccc2C(=O)O)NC1=O (stereo not given),inactive,
C=C(C)CN(CC)c1c([N+](=O)[O-])cc(C(F)(F)F)cc1[N+](=O)[O-],inactive,
COP(=S)(OC)Oc1ccc([N+](=O)[O-])c(C)c1,inactive,
CC(C)(C)C(=O)C(Oc1ccc(Cl)cc1)n1cncn1 (stereo not given),inactive,
Cc1cc(C)nc(Nc2ccccc2)n1,inactive,
CNC(=O)Oc1cccc2ccccc12,inactive,
